# The full ranking holds about 2,900 compounds; the median of “NF-kB SEAP reporter activity, fold change vs agonist alone” is about 0.99, and the highest 2% start at about 2.6. For the sample, the highest values were picked, then their nearest neighbours and some compounds at random.
# Legend:
# [1] = tested on: RAW-Dual; test: NF-kB SEAP reporter activity, fold change vs agonist alone; higher = enhanced NF-kB activity
# Method in brief: (§1)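 Reporter activity is given as fold change relative to agonist-alone wells. To measure it, 50 nL of library stock was pin-tooled onto RAW-Dual macrophages (50,000 cells/well, DMEM, 384-well plates), a PRR agonist followed 1 h later, and cells stayed at 37 °C, 5% CO2. Twenty hours on, supernatant was assayed for IRF (QuantiLuc luminescence) and NF-κB (QuantiBlue, 620 nm absorbance), and wells under 70% of agonist-control IncuCyte confluency in both mask sets were marked cytotoxic.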
# [2] = tested on: RAW-Dual; test: NF-kB SEAP reporter activity, fold change vs agonist alone; cytotoxicity flag (confluency mask): cytotoxic (confluency <70% of control); higher = enhanced NF-kB activity
# Method in brief: as §1
# [3] = tested on: RAW-Dual; test: NF-kB SEAP reporter activity, fold change vs agonist alone; cytotoxicity flag (confluency mask): not cytotoxic; higher = enhanced NF-kB activity
# Method in brief: as §1
# [4] = library stock concentration (final ~1000-fold dilution): 10 mM, cytotoxicity flag (confluency mask): cytotoxic (confluency <70% of control), agonist: Imiquimod (TLR7) […]
# [5] = library stock concentration (final ~1000-fold dilution): 10 mM, cytotoxicity flag (confluency mask): cytotoxic (confluency <70% of control), agonist: MPLA (TLR4) […]
# [6] = agonist: ODN 1826 (TLR9) 0.5 ug/mL
# [7] = agonist: Pam2CSK4 (TLR2/6) 0.1 ug/mL
# [8] = agonist: Pam3CSK4 (TLR2/1) 0.1 ug/mL
# [9] = library stock concentration (final ~1000-fold dilution): 10 mM, cytotoxicity flag (confluency mask): not cytotoxic, agonist: MPLA (TLR4) […]
# [10] = library stock concentration (final ~1000-fold dilution): 10 mM, cytotoxicity flag (confluency mask): not cytotoxic, agonist: Imiquimod (TLR7) […]
# [11] = library stock concentration (final ~1000-fold dilution): 10 mM water, cytotoxicity flag (confluency mask): not cytotoxic, agonist: MPLA (TLR4) […]
smiles,measurement,setting,value
CC(NC(=O)/C(C#N)=C/c1cccc(Br)n1)c1ccccc1 (configuration not stated),NF-kB SEAP reporter activity,[1]; [4],0.268
same,NF-kB SEAP reporter activity,[1]; [5],0.204
CC(NC(=O)/C(C#N)=C/c1cccc(Br)n1)c1ccccc1 (configuration not stated) (library stock concentration (final ~1000-fold dilution): 10 mM),NF-kB SEAP reporter activity,[2]; agonist: LPS (TLR4) 0.1 ug/mL,0.233
same,NF-kB SEAP reporter activity,[2]; [6],0.186
same,NF-kB SEAP reporter activity,[2]; [7],0.0992
same,NF-kB SEAP reporter activity,[2]; [8],0.136
CCC1OC(=O)C(C)(F)C(=O)C(C)C(OC2OC(C)CC(N(C)C)C2O)C(C)(OC)CC(C)C(=O)C(C)C2N(CCCCn3cc(-c4cccc(N)c4)nn3)C(=O)OC12C (configuration not stated) (library stock concentration (final ~1000-fold dilution): 10 mM),NF-kB SEAP reporter activity,[3]; agonist: LPS (TLR4) 0.1 ug/mL,1.47
same,NF-kB SEAP reporter activity,[3]; [6],0.196
same,NF-kB SEAP reporter activity,[3]; [7],0.966
same,NF-kB SEAP reporter activity,[3]; [8],0.98
CCC1OC(=O)C(C)(F)C(=O)C(C)C(OC2OC(C)CC(N(C)C)C2O)C(C)(OC)CC(C)C(=O)C(C)C2N(CCCCn3cc(-c4cccc(N)c4)nn3)C(=O)OC12C (configuration not stated),NF-kB SEAP reporter activity,[1]; [9],1.53
Nc1nc(-c2ccco2)c2cnn(Cc3ccccc3F)c2n1,NF-kB SEAP reporter activity,[1]; [10],1.05
same,NF-kB SEAP reporter activity,[1]; [9],1.22
Nc1nc(-c2ccco2)c2cnn(Cc3ccccc3F)c2n1 (library stock concentration (final ~1000-fold dilution): 10 mM),NF-kB SEAP reporter activity,[3]; agonist: LPS (TLR4) 0.1 ug/mL,1.11
same,NF-kB SEAP reporter activity,[3]; [6],1.1
same,NF-kB SEAP reporter activity,[3]; [7],1.03
same,NF-kB SEAP reporter activity,[3]; [8],1.08
NS(=O)(=O)c1ccc(NC(=S)N2CCN(C/C=C/c3ccccc3)CC2)cc1 (library stock concentration (final ~1000-fold dilution): 10 mM),NF-kB SEAP reporter activity,[3]; agonist: LPS (TLR4) 0.1 ug/mL,1.42
same,NF-kB SEAP reporter activity,[3]; [6],1.17
same,NF-kB SEAP reporter activity,[3]; [7],0.787
same,NF-kB SEAP reporter activity,[3]; [8],0.825
NS(=O)(=O)c1ccc(NC(=S)N2CCN(C/C=C/c3ccccc3)CC2)cc1,NF-kB SEAP reporter activity,[1]; [10],1.02
same,NF-kB SEAP reporter activity,[1]; [9],1.1
Cl.OCCNCc1ccc(OCc2ccc(F)cc2)c(OCc2ccc(F)cc2)c1,NF-kB SEAP reporter activity,[1]; [4],1.41
same,NF-kB SEAP reporter activity,[1]; [5],1.5
Cl.OCCNCc1ccc(OCc2ccc(F)cc2)c(OCc2ccc(F)cc2)c1 (library stock concentration (final ~1000-fold dilution): 10 mM),NF-kB SEAP reporter activity,[2]; agonist: LPS (TLR4) 0.1 ug/mL,0.702
same,NF-kB SEAP reporter activity,[2]; [6],0.629
same,NF-kB SEAP reporter activity,[2]; [7],0.301
same,NF-kB SEAP reporter activity,[2]; [8],0.354
Cl.N=C(N)NCCCCC(N)C(=O)O (configuration not stated) (library stock concentration (final ~1000-fold dilution): 10 mM water),NF-kB SEAP reporter activity,[3]; agonist: LPS (TLR4) 0.1 ug/mL,1.17
same,NF-kB SEAP reporter activity,[3]; [6],1.12
same,NF-kB SEAP reporter activity,[3]; [7],1.21
same,NF-kB SEAP reporter activity,[3]; [8],0.923
Cl.N=C(N)NCCCCC(N)C(=O)O (configuration not stated),NF-kB SEAP reporter activity,[1]; [11],1.08
CCCCNc1ncc2c(-c3ccc(CN4CCN(C)CC4)cc3)cn(C3CCC(O)CC3)c2n1.Cl (configuration not stated) (library stock concentration (final ~1000-fold dilution): 10 mM),NF-kB SEAP reporter activity,[2]; agonist: LPS (TLR4) 0.1 ug/mL,0.236
same,NF-kB SEAP reporter activity,[2]; [6],0.351
same,NF-kB SEAP reporter activity,[2]; [7],0.128
same,NF-kB SEAP reporter activity,[2]; [8],0.192
CCCCNc1ncc2c(-c3ccc(CN4CCN(C)CC4)cc3)cn(C3CCC(O)CC3)c2n1.Cl (configuration not stated),NF-kB SEAP reporter activity,[1]; [4],0.547
same,NF-kB SEAP reporter activity,[1]; [5],0.322
CCn1cc(-c2ccnc3[nH]c(-c4cccc(CN(C)C)c4)cc23)c(-c2ccc(NC(=O)N(C)C)cc2)n1,NF-kB SEAP reporter activity,[1]; [10],3.13
same,NF-kB SEAP reporter activity,[1]; [9],2.67
CN(C)C(=O)Nc1cccc(-c2ccc(N(C)C)cc2)c1 (library stock concentration (final ~1000-fold dilution): 10 mM),NF-kB SEAP reporter activity,[3]; agonist: LPS (TLR4) 0.1 ug/mL,1.52
same,NF-kB SEAP reporter activity,[3]; [6],1.08
same,NF-kB SEAP reporter activity,[3]; [7],0.914
same,NF-kB SEAP reporter activity,[3]; [8],1.01
CCn1cc(-c2ccnc3[nH]c(-c4cccc(CN(C)C)c4)cc23)c(-c2ccc(NC(=O)N(C)C)cc2)n1 (library stock concentration (final ~1000-fold dilution): 10 mM),NF-kB SEAP reporter activity,[3]; agonist: LPS (TLR4) 0.1 ug/mL,6.43
same,NF-kB SEAP reporter activity,[3]; [6],0.432
same,NF-kB SEAP reporter activity,[3]; [7],1.83
same,NF-kB SEAP reporter activity,[3]; [8],3.76
CN(C)C(=O)Nc1cccc(-c2ccc(N(C)C)cc2)c1,NF-kB SEAP reporter activity,[1]; [10],0.998
same,NF-kB SEAP reporter activity,[1]; [9],0.985
CS(=O)(=O)O.O=C(Nc1cccc(Cl)c1)Nc1ncc(CCNc2ncnc3ccsc23)s1 (library stock concentration (final ~1000-fold dilution): 10 mM),NF-kB SEAP reporter activity,[2]; agonist: LPS (TLR4) 0.1 ug/mL,1
same,NF-kB SEAP reporter activity,[2]; [6],0.54
same,NF-kB SEAP reporter activity,[2]; [7],0.153
same,NF-kB SEAP reporter activity,[2]; [8],0.292
CS(=O)(=O)O.O=C(Nc1cccc(Cl)c1)Nc1ncc(CCNc2ncnc3ccsc23)s1,NF-kB SEAP reporter activity,[1]; [4],0.503
same,NF-kB SEAP reporter activity,[1]; [5],0.512
CCCCCCOc1cc(C)c(O)c(C)c1C (library stock concentration (final ~1000-fold dilution): 10 mM),NF-kB SEAP reporter activity,[2]; agonist: LPS (TLR4) 0.1 ug/mL,0.406
same,NF-kB SEAP reporter activity,[2]; [6],0.234
same,NF-kB SEAP reporter activity,[2]; [7],0.154
same,NF-kB SEAP reporter activity,[2]; [8],0.209
CCCCCCOc1cc(C)c(O)c(C)c1C,NF-kB SEAP reporter activity,[1]; [4],0.313
same,NF-kB SEAP reporter activity,[1]; [5],1.36
O=C(NC(C1CC1)C(F)(F)F)c1cc(-c2cnn3cc(-c4ccc(F)cc4)cnc23)cs1 (configuration not stated) (library stock concentration (final ~1000-fold dilution): 10 mM),NF-kB SEAP reporter activity,[3]; agonist: LPS (TLR4) 0.1 ug/mL,2.68
same,NF-kB SEAP reporter activity,[3]; [6],1.73
same,NF-kB SEAP reporter activity,[3]; [7],2.46
same,NF-kB SEAP reporter activity,[3]; [8],3.14
Cl.Cl.c1cc(-c2cnn3cc(-c4ccc(OCCN5CCCCC5)cc4)cnc23)ccn1 (library stock concentration (final ~1000-fold dilution): 10 mM water),NF-kB SEAP reporter activity,[3]; agonist: LPS (TLR4) 0.1 ug/mL,1.69
same,NF-kB SEAP reporter activity,[3]; [6],0.252
same,NF-kB SEAP reporter activity,[3]; [7],1.44
same,NF-kB SEAP reporter activity,[3]; [8],1.92
c1cc(-c2cnn3cc(-c4ccc(OCCN5CCCCC5)cc4)cnc23)ccn1 (library stock concentration (final ~1000-fold dilution): 2 mM),NF-kB SEAP reporter activity,[3]; agonist: LPS (TLR4) 0.1 ug/mL,1.38
same,NF-kB SEAP reporter activity,[3]; [6],0.365
same,NF-kB SEAP reporter activity,[3]; [7],1.32
same,NF-kB SEAP reporter activity,[3]; [8],1.28
Cl.Cl.c1cc(-c2cnn3cc(-c4ccc(OCCN5CCCCC5)cc4)cnc23)ccn1,NF-kB SEAP reporter activity,"[1]; library stock concentration (final ~1000-fold dilution): 10 mM water, cytotoxicity flag (confluency mask): not cytotoxic, agonist: Imiquimod (TLR7) […]",0.944
same,NF-kB SEAP reporter activity,[1]; [11],1.2
O=C(NC(C1CC1)C(F)(F)F)c1cc(-c2cnn3cc(-c4ccc(F)cc4)cnc23)cs1 (configuration not stated),NF-kB SEAP reporter activity,[1]; [10],1.28
same,NF-kB SEAP reporter activity,[1]; [9],1.98
c1cc(-c2cnn3cc(-c4ccc(OCCN5CCCCC5)cc4)cnc23)ccn1,NF-kB SEAP reporter activity,"[1]; library stock concentration (final ~1000-fold dilution): 2 mM, cytotoxicity flag (confluency mask): not cytotoxic, agonist: Imiquimod (TLR7) […]",0.841
same,NF-kB SEAP reporter activity,"[1]; library stock concentration (final ~1000-fold dilution): 2 mM, cytotoxicity flag (confluency mask): not cytotoxic, agonist: MPLA (TLR4) […]",1.08

# — the supplement of paper PMC10037445
